This is an account of results in PubChem BioAssay (Tox21).

Results filed as inconclusive are left out. Activity calls are given as the source filed them. Calls follow the shape of the dose curve; as a rule, active = well fitted curve in the direction sought with a large enough effect in the repeat runs; inconclusive = weak or mixed curves; inactive = no such curve, though single readings can be large; an effect the other way counts as inactive or inconclusive.

Assay [1] is described as follows: A CellTox Green Cytotoxicity Assay to monitor cytotoxicity in HEK293 cells - 40 hour (AID 1224871). Also: nearly all actives have a fitted effect of over 45% in size. The method, boiled down:
(§1)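 Cytotoxicity was tracked continuously in HEK293 cells by a DNA-binding dye excluded from viable cells. Compounds were transferred in DMSO 5 h after seeding; fluorescence was recorded at intervals up to 40 h.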

The nature of assay [2]: qHTS RealTime-Glo MT Cell Viability Assay in HEK293 cells - 16 hour (AID 1224872). Also: top concentration of the series differs between compounds; nearly all actives have a fitted effect of over 50% in size. The method, boiled down:
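HEK293 cells seeded with NanoLuc/prosubstrate reagent, rested 5 h at 37 C, then dosed and kept at 37 C up to 40 h. Nonlytic real-time luminescence from viable cells read at 0, 8, 16, 24, 32 and 40 h.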

Assay [3] is described as follows: qHTS RealTime-Glo MT Cell Viability Assay in HepG2 cells - 8 hour (AID 1224873). Also: nearly all actives have a fitted effect of over 55% in size. A digest of the protocol:
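Real-time viability: cells seeded at 600 per well together with NanoLuc and cell-permeant prosubstrate, compounds added after 5 h incubation. Luminescence tracked at 0, 8, 16, 24, 32 and 40 h of exposure.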

Assay [4] can be described thus: qHTS RealTime-Glo MT Cell Viability Assay in HEK293 cells - 40 hour (AID 1224874). Also: nearly all actives have a fitted effect of over 50% in size. The following applies: RealTime-Glo luminescence; max response: active compounds read low. A digest of the protocol:
(§2)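 Nonlytic bioluminescent viability monitoring. HEK293 at 600 cells/well with reagent; 5 h settle; compound transfer by pintool; plates held at 37 C and read at set time points.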

A short description of assay [5]: A CellTox Green Cytotoxicity Assay to monitor cytotoxicity in HEK293 cells - 24 hour (AID 1224875). Also: series mostly up to about 77 µM; nearly all actives have a fitted effect of over 45% in size. The method, boiled down:
as §1

Assay [6] can be described thus: A CellTox Green Cytotoxicity Assay to monitor cytotoxicity in HepG2 cells - 16 hour (AID 1224876). Also: nearly all actives have a fitted effect of over 45% in size. A digest of the protocol:
(§3)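 Real-time, homogeneous cytotoxicity readout: dead-cell DNA staining by CellTox Green in HepG2 monolayers, fluorescence measured at timed intervals up to 40 h of continuous compound exposure.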

Assay [7] is described as follows: qHTS RealTime-Glo MT Cell Viability Assay in HepG2 cells - 32 hour (AID 1224877). Also: nearly all actives have a fitted effect of over 55% in size. The method, boiled down:
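HepG2 cells (600/well) were dispensed with RealTime-Glo reagents, incubated 5 h at 37 °C, then treated with compounds in DMSO for up to 40 h. Nonlytic NanoLuc luminescence reflecting viable cells was read at each stated time point.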

The nature of assay [8]: A CellTox Green Cytotoxicity Assay to monitor cytotoxicity in HepG2 cells - 24 hour (AID 1224878). Also: nearly all actives have a fitted effect of over 45% in size. The method, boiled down:
as §3

The nature of assay [9]: A CellTox Green Cytotoxicity Assay to monitor cytotoxicity in HepG2 cells - 40 hour (AID 1224879). Also: nearly all actives have a fitted effect of over 40% in size. A digest of the protocol:
as §3

Assay [10] in a line: qHTS RealTime-Glo MT Cell Viability Assay in HEK293 cells - 0 hour (AID 1224880). Also: nearly all actives have a fitted effect of over 45% in size. Also: potency is read from the fitted curve at half-maximal effect. A digest of the protocol: as §2
% is scaled to controls: 0 for no effect and ±100 for the full control effect.

For `CCCCCCCC/C=C\CCCCCCCCO`, the Potency result in assay [1], in [2], in assay [3], in assay [5], in assay [6] and in assay [7] was “inactive” in each case. For the same molecule, the Potency entry in [8], in assay [9] and in assay [10] was “inactive” throughout. In assay [4], the max response was 15% (inactive).

In the case of `COC(=O)CCS`, the Potency entry in assay [1], in assay [2], in assay [3], in assay [5], in assay [6] and in assay [7] was “inactive” throughout. Besides, the Potency entry in assay [8] and in [9] was “inactive” each time. For the same molecule, the max response in assay [4] was 21.6% (inactive).

Consider `O=C1c2ccccc2C(=O)C1c1ccc(Br)cc1`, for which the Potency entry in assay [1], in [2], in assay [3], in [5], in [6] and in [7] was “inactive” throughout. The Potency result in assay [8] and in assay [9] was “inactive” in each case. In addition, the max response in [4] was -7.99% (inactive).

As for `CC(=O)c1ccc([N+](=O)[O-])cc1`, the Potency entry in [1], in [2], in assay [3], in [5], in assay [6] and in [7] was “inactive” throughout. For the same molecule, the Potency entry in [8], in assay [9] and in [10] was “inactive” in each case. Besides, the max response in assay [4] is 11.2% (inactive).

For `CCC(C)(C)OC`, the Potency entry in [1], in [2], in [3], in assay [5], in [6] and in assay [7] was “inactive” throughout. The Potency result in assay [8] and in [9] was “inactive” throughout. For the same molecule, the max response in [4] is 7.38% (inactive).

Regarding `CC(CO)CO`, the Potency result in [1], in assay [2], in assay [3], in assay [5], in [6] and in assay [7] was “inactive” in each case. In addition, the Potency result in [8] and in assay [9] was “inactive” each time. For the same molecule, the max response in assay [4] was 3.5% (inactive).

As for `C[C@@H](O)[C@H]1C(=O)N2C(C(=O)O)=C([C@H]3CCCO3)S[C@H]12`, the Potency result in assay [1], in assay [2], in assay [3], in assay [5], in assay [6] and in [7] was “inactive” throughout. Also, the Potency result in [8] and in assay [9] was “inactive” in each case. The max response in [4] was 5.96% (inactive).

Consider `CC(C)Nc1cccnc1N1CCN(C(=O)c2cc3cc(NS(C)(=O)=O)ccc3[nH]2)CC1`, for which the Potency entry in [1], in assay [2], in assay [3], in assay [5], in [6] and in [7] was “inactive” in each case. Also, the Potency entry in assay [8] and in [9] was “inactive” throughout. Also, the max response in assay [4] is -29% (inactive). In addition, the Potency in assay [10] was 9.52 µM (active).

As for `NNC(=O)CP(=O)(c1ccccc1)c1ccccc1`, the Potency result in assay [1], in assay [2], in [3], in [5], in assay [6] and in [7] was “inactive” in each case. Besides, the Potency result in assay [8], in assay [9] and in assay [10] was “inactive” each time. Also, in assay [4], the max response was -3.49% (inactive).

As for `CC1CC(OC(=O)C(O)c2ccccc2)CC(C)(C)N1C` (configuration not stated), the Potency entry in [1], in assay [2], in assay [3], in assay [5], in assay [6] and in assay [7] was “inactive” throughout. Besides, the Potency entry in assay [8] and in [9] was “inactive” in each case. For the same molecule, the max response in [4] is 0.136% (inactive).

For the molecule `C=C1C[C@@]23CC[C@H]4[C@@](C)(CCC[C@@]4(C)C(=O)O[C@@H]4O[C@H](CO)[C@@H](O)[C@H](O)[C@H]4O)[C@@H]2CC[C@]1(O[C@@H]1O[C@H](CO)[C@@H](O)[C@H](O[C@@H]2O[C@H](CO)[C@@H](O)[C@H](O)[C@H]2O)[C@H]1O[C@@H]1O[C@H](CO)[C@@H](O)[C@H](O)[C@H]1O)C3`, the Potency result in assay [1], in [2], in assay [3], in assay [5], in assay [6] and in [7] was “inactive” throughout. The Potency entry in assay [8], in assay [9] and in [10] was “inactive” throughout. Besides, the max response in assay [4] was 3.82% (inactive).

Consider `O=C(O)CCc1nc(-c2ccccc2)c(-c2ccccc2)o1`, for which the Potency result in assay [1], in assay [2], in assay [3], in assay [5], in assay [6] and in [7] was “inactive” each time. The Potency entry in [8] and in [9] was “inactive” throughout. In [4], the max response is 0.935% (inactive).

As to `CCC(OCCCOC)OC(C)=O` (configuration not stated), the Potency entry in assay [1], in assay [2], in [3], in assay [5], in assay [6] and in assay [7] was “inactive” throughout. Further, the Potency result in assay [8] and in [9] was “inactive” in each case. Further, the max response in assay [4] is 3.03% (inactive).

Turning to `NC(=O)c1ccncc1`, the Potency entry in assay [1], in [2], in assay [3], in assay [5], in [6] and in [7] was “inactive” throughout. The Potency result in assay [8] and in assay [9] was “inactive” throughout. Moreover, the max response in [4] was 6.51% (inactive).

For `C=C(C)C(=O)OCCCCCCCCCCCCC`, the Potency result in assay [1], in assay [2], in assay [3], in [5], in [6] and in assay [7] was “inactive” in each case. In addition, the Potency entry in assay [8] and in assay [9] was “inactive” each time. The max response in [4] is 4.36% (inactive).

Take `O=C1NCCN1CCO`: the Potency entry in assay [1], in assay [2], in [3], in assay [5], in [6] and in [7] was “inactive” in each case. Moreover, the Potency entry in assay [8], in assay [9] and in assay [10] was “inactive” throughout. Besides, the max response in assay [4] was 15.9% (inactive).

For the molecule `CC/C=C1/OC(=O)c2ccccc21`, the Potency result in assay [1], in [2], in assay [3], in assay [5], in assay [6] and in [7] was “inactive” throughout. In addition, the Potency result in [8], in assay [9] and in assay [10] was “inactive” throughout. In addition, the max response in [4] is -7.38% (inactive).

Turning to `Cc1cc(C)c(N)cc1C`, the Potency entry in assay [1], in assay [2], in assay [3], in assay [5], in assay [6] and in assay [7] was “inactive” throughout. The Potency result in assay [8] and in [9] was “inactive” throughout. Besides, in [4], the max response was 1.12% (inactive).

Take `CC1(C)O[C@@H]2C[C@H]3[C@@H]4C[C@H](F)C5=CC(=O)C=C[C@]5(C)[C@H]4[C@@H](O)C[C@]3(C)[C@]2(C(=O)CO)O1`: the Potency entry in [1], in assay [2], in [3], in [5], in assay [6] and in assay [7] was “inactive” each time. The Potency entry in [8] and in assay [9] was “inactive” each time. The max response in assay [4] was -1.56% (inactive).

As for `CCCCCCCCN`, the Potency result in [1], in assay [2], in assay [3], in assay [5], in assay [6] and in [7] was “inactive” in each case. The Potency result in assay [8] and in assay [9] was “inactive” each time. Moreover, the max response in assay [4] was -0.288% (inactive).
